From PubChem BioAssay AID651812 (National Center for Advancing Translational Sciences (NCATS), 2012)
In all, about 2,100 compounds went through this assay and about 650 (31%) were called active. Roughly 16% stayed inconclusive and do not appear here. Calls follow the shape of the dose curve; as a rule, active = well fitted inhibition curve with a large enough effect; inconclusive = small, poorly fitted or top-dose-only effect; inactive = flat fitted curve, though single readings scatter. Some of the results follow.
Potency is read from the fitted curve at half-maximal effect.

Assay: qHTS for inhibitors of Vif-A3G interactions: Cherry picks; also: nearly all actives have a fitted effect of over 80% in size; as to activity, negative = fluorescence increase: % of control where 0% means no effect
Conditions: HeLa A3G-eYFP + Vif (tagged APOBEC3G with the HIV-1 protein that degrades it), 24 h; Potency: eYFP fluorescence increase; series mostly up to 36.9 µM; activity, negative = fluorescence increase: at the top concentration
From the text: The recent discovery and characterization of host restriction factors, which provide a potent defense to invading retroviruses, has provided new targets for antiviral drug development. APOBEC3G (A3G) and APOBEC3F (A3F) are potent cytidine deaminases that block HIV-1 replication; HIV-1 expresses the Vif protein, which counteracts A3G and A3F by binding to them and inducing their proteasomal degradation. The Vif-A3G and Vif-A3F interactions provide two potential targets for development of small molecules which can interfere with the ability of Vif to degrade A3G or A3F. […] To identify inhibitors that can interfere with Vif mediated degradation of A3G and A3F, we have developed Hela cell lines that stably express A3G or A3F tagged with eYFP at the C-terminal end (A3G-eYFP or A3F-eYFP, respectively) and Vif. In the absence of an inhibitor, Vif induces degradation of A3G-eYFP and A3F-eYFP, and the cells are not fluorescent. In the presence of an inhibitor, it is expected that Vif will be unable to degrade A3G-eYFP and/or A3F-eYFP, resulting in an increase in yellow fluorescence. In this assay, Vif A3G was screened against the cherry picks ordered from the MLSMR. NIH Chemical Genomics Center [NCGC] NIH Molecular Libraries Probe Centers Network [MLPCN] MLPCN Grant: MH093245 Assay Submitter (PI): Vinay Pathak, National Cancer Institute
A3G-Vif cells were harvested from T225 flask and resuspended in phenol free OPTI-MEM medium with 5% FBS. Then 5 uL of 140,000 cells/mL resuspended cells was dispensed into each well of low base Aurora COC 1,536-well plates (black walled, clear bottom) using a Multidrop Combi dispenser. After overnight culture at 37 deg C with 5% CO2, a total of 23 nL of compounds at 5 selected concentrations from the NPC or positive control (2 mM stock of MG132) in DMSO was transferred to each well of the assay plate using a pintool (Kalypsys, San Diego, CA), and the plates were further incubated at 37 deg C with 5% CO2 for 24 hours. After that, the plates were measured on Acumen Explorer (TTP Lab Tech). The fluorescence was detected by 488 nm/Ex and […].
With `CCCCOc1ccc(-c2nnn(CC(=O)NCc3ccco3)n2)cc1` the “activity, negative = fluorescence increase” value was -5.01% (inactive). With `Cc1cccc(Nc2nc(N)nc(-c3oc4ccccc4c3C)n2)c1` the “activity, negative = fluorescence increase” value was 1.73% (inactive). For `O=C(Nc1nc2c(F)cccc2s1)c1ccc([N+](=O)[O-])o1`, the “activity, negative = fluorescence increase” value was -7.65% [at 46.1 µM] (inactive). For `CCOC(=O)c1c(-c2ccc(C)cc2)csc1NC(=O)/C(C#N)=C/c1ccc(O)c(OC)c1`, the “activity, negative = fluorescence increase” value was -17.2% (inactive). For `CC[n+]1c(/C=C/N(C)c2ccccc2)oc2ccc(F)cc21`, the Potency was 17.7 µM (active). For `Cn1ccnc1Sc1nc2ccccc2nc1NS(=O)(=O)c1ccccc1`, the “activity, negative = fluorescence increase” value was 9.44% [at 46.1 µM] (inactive). In the case of `CS(=O)(=O)Nc1ccc(C2=NN(S(C)(=O)=O)C(c3ccc4nccnc4c3)C2)cc1` (centres undefined), the “activity, negative = fluorescence increase” value is reported as -0.0277% [at 46.1 µM] (inactive). With `CN1C/C(=C/c2cccnc2)C(=O)/C(=C/c2cccnc2)C1` the “activity, negative = fluorescence increase” value was 0.927% (inactive). In the case of `COc1ccc(CCNC(=O)CC2(CC3=NS(=O)(=O)c4ccccc4N3)CCCC2)cc1OC`, the “activity, negative = fluorescence increase” value is reported as 2.13% (inactive). With `COc1ccccc1N=C(C)C1=C(O)CC(c2ccccc2)CC1=O` (centres undefined) the “activity, negative = fluorescence increase” value was -7.64% (inactive). With `CC(C)OC(=O)c1ccc(NCc2cc(O)ccc2O)cc1Cl` the “activity, negative = fluorescence increase” value was -11.5% (inactive). With `COCCN1C(=O)/C(=C/c2ccc(N3CCCC3)cc2C)SC1=S` the Potency was 2.59 µM (active). For `CC(C)n1cc(NC(=O)c2cc(-c3ccccc3)on2)cn1`, the “activity, negative = fluorescence increase” value was -3.25% (inactive). With `Cc1c(C(=O)N/N=C/C(C)C)[nH]c2c([N+](=O)[O-])cccc12` the “activity, negative = fluorescence increase” value was -0.808% (inactive). In the case of `Cc1cc(/C=C/c2ccnc3ccccc23)ccc1N`, the Potency is reported as 18.4 µM (active). With `Cc1ccc(C(=O)NN(C)c2nc3ccccc3nc2C(F)(F)F)cc1` the “activity, negative = fluorescence increase” value was 0.321% (inactive). With `O=C(N/N=C/c1ccc([N+](=O)[O-])o1)c1sc2ccccc2c1Cl` the Potency was 18.4 µM (active). With `CC(/C=N/NC(=O)c1cc(-c2ccc3ccccc3c2)n[nH]1)=C\c1ccco1` the “activity, negative = fluorescence increase” value was -19.6% (inactive). In the case of `Cc1ccc(NC(=O)C2CCN(S(=O)(=O)c3ccc(Cl)c(C(F)(F)F)c3)CC2)nc1`, the “activity, negative = fluorescence increase” value is reported as -2.61% (inactive). For `COc1ccccc1-c1noc(-c2ccc(NCc3ccco3)c([N+](=O)[O-])c2)n1`, the Potency was 23.1 µM (active). With `COc1cc(C2C(C#N)=C(N)Oc3cc(O)ccc32)cc(OC)c1OC` (centres undefined) the “activity, negative = fluorescence increase” value was -13.1% (inactive). For `Cc1c(C(=O)N2CCOCC2)[nH]c2c1C(=O)CC(c1ccccc1Cl)C2` (centres undefined), the “activity, negative = fluorescence increase” value was -6.27% (inactive). For `CCOC(=O)c1sc(NC(=S)NC(=O)c2ccco2)nc1C`, the “activity, negative = fluorescence increase” value was 10.5% [at 46.1 µM] (inactive). With `COc1ccccc1C1c2ccc3ccccc3c2Oc2ncn(CCN(C)C)c(=N)c21` (centres undefined) the “activity, negative = fluorescence increase” value was -6.82% (inactive). In the case of `O=C(O)c1ccccc1N/N=C/c1c(Sc2nnnn2-c2ccccc2)nc2ccccn2c1=O`, the Potency is reported as 3.53 µM (active). With `Cc1cccc(C(=O)Nc2nnc(C3=COCCO3)o2)c1` the “activity, negative = fluorescence increase” value was 7.13% [at 46.1 µM] (inactive). In the case of `O=C(NC(=S)Nc1c(Cl)cc(Cl)cc1Cl)c1ccccc1`, the “activity, negative = fluorescence increase” value is reported as 7.49% [at 46.1 µM] (inactive). For `COc1ccc(-c2ccc3c(c2)S(=O)(=O)c2cccc(C(=O)NCCOc4ccccc4)c2C3=O)cc1OC`, the Potency was 12.5 µM (active). With `C=C1C(=O)O[C@@H]2[C@H]1[C@@H](OC(=O)/C(C)=C/C)C/C(C)=C\C(=O)/C=C(\C)[C@@H]2O` the “activity, negative = fluorescence increase” value was -0.207% (inactive). For `NC(=O)c1ccccc1NC(=S)NC(=O)CCc1ccccc1`, the “activity, negative = fluorescence increase” value was 1.18% (inactive). With `Cc1cc(C)nc(Nc2nc(C(N)Cc3ccccc3)cs2)n1` (centres undefined) the “activity, negative = fluorescence increase” value was -0.643% (inactive). For `CCCSc1nnc(N2C(=O)C(O)=C(C(=O)c3ccco3)C2c2ccccc2F)s1` (centres undefined), the “activity, negative = fluorescence increase” value was -1.17% [at 46.1 µM] (inactive). For `O=C(N/N=C/c1cccc2ccccc12)c1n[nH]c2c1CCCC2`, the “activity, negative = fluorescence increase” value was -9.91% (inactive). For `CCCCn1c(N)c(N(CC(C)C)C(=O)Cc2ccc(S(=O)(=O)N3CCOCC3)s2)c(=O)[nH]c1=O`, the Potency was 18.4 µM (active). With `CC(=O)c1cc(NC(=O)c2ccc(C)cc2)c(=O)oc1/C=C/N(C)C` the Potency was 16.4 µM (active). For `Nc1nc(-c2cc(O)ccc2[N+](=O)[O-])cc(-c2ccccc2)c1[N+](=O)[O-]`, the Potency was 15.8 µM (active). In the case of `CSc1ccc(/C=N/NC(=O)c2ccccc2Cl)cc1`, the “activity, negative = fluorescence increase” value is reported as -7% (inactive). For `COc1cc2nc(SCC(=O)NCc3ccco3)n(Cc3ccc(Cl)cc3)c(=O)c2cc1OC`, the Potency was 5.8 µM (active). For `CCOc1cc(N(CC)CC)ccc1/C=C(/C#N)c1nc2ccccc2[nH]1`, the Potency was 4.61 µM (active). For `CN1C2=CC=CC=CC2=[N+](C)C12C([N+](=O)[O-])=CC(=[N+]([O-])[O-])C=C2[N+](=O)[O-]` (centres undefined), the “activity, negative = fluorescence increase” value was -22.7% (inactive). In the case of `O=[N+]([O-])c1ccc(N/N=C/C=C/c2ccco2)cc1`, the Potency is reported as 16.4 µM (active). In the case of `Cc1cc(-n2c(C)cc(C(=O)CCl)c2C)no1`, the “activity, negative = fluorescence increase” value is reported as -5.58% (inactive). For `COc1cc2cc(-c3ccc(OC)c(OC)c3C)nc(N)c2cc1OC`, the “activity, negative = fluorescence increase” value was -18.8% (inactive). In the case of `N#C/C(=C/c1ccc2c(c1)OCO2)C(=O)Nc1ccc(O)cc1`, the “activity, negative = fluorescence increase” value is reported as -6.9% (inactive). For `O=C(NCc1ccco1)c1cccc2c1C(=O)c1ccc(N3CCC(Cc4ccccc4)CC3)cc1S2(=O)=O`, the Potency was 18.4 µM (active). In the case of `COc1cc(C2Nc3ccc4ncccc4c3C3=C2C(=O)CCC3)ccc1O` (centres undefined), the “activity, negative = fluorescence increase” value is reported as -1.83% (inactive). For `Cc1ccc2[nH]c3c(c2c1)CN(C(=O)CN1CC(C)OC(C)C1)CC3` (centres undefined), the “activity, negative = fluorescence increase” value was -22.7% (inactive). With `c1ccc(-c2nccc(-c3ccc4c(c3)OCO4)n2)cc1` the “activity, negative = fluorescence increase” value was -0.239% (inactive). With `Cc1ccc(N=C2NC(=O)CC(C(=O)Nc3ccc4c(c3)OCO4)S2)cc1` (centres undefined) the “activity, negative = fluorescence increase” value was -1.13% (inactive).
